This excerpt belongs to a sample that is enriched for hits.
nsP2pro primary – inhibitors of chikungunya virus nsP2 protease; Q8JUX6; FRET peptide cleavage, nsP2pro, fluorescence 1 h; Potency, µM (top dose mostly 24.9 µM), hits mostly inhibitors; 31,000 compounds, 1.1% hits; AID 1964107; note: nearly all actives have a fitted effect of over 60% in size
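Purified recombinant nsP2pro (150 nM final) in 10 mM Tris-HCl pH 8.0 with 0.01% Tween 20 was preincubated 15 min at room temperature with compound (7 concentrations, up to 25 uM). FRET peptide 2 substrate (2.5 uM final) was then added; fluorescence was read after 1 h.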
nsP2 cell sec – secondary cell-based test for CHIKV nsP2 protease inhibitors | 450 compounds, 10% hits | Potency, µM (series often up to 51.1 µM), actives largely listed as inhibitors | shares compounds with nsP2pro primary | cell-based CHIKV nsP2 protease reporter assay; note: nearly all actives have a fitted effect of over 70% in size
NSP2 full ctr – full-length CHIKV NSP2 protease inhibition, selectivity | Full-length CHIKV NSP2 protease enzymatic counterscreen | AID 1964101 | Potency, µM (titrated, usually from 50.7 µM), usual class: inhibitors | shares compounds with nsP2pro primary | 410 compounds, 39% hits; note: nearly all actives have a fitted effect of over 65% in size
Furin counterscr – inhibits human furin in a CHIKV nsP2 protease selectivity counterscreen. shares compounds with nsP2pro primary. Recombinant human furin enzymatic counterscreen, fluorogenic substrate. Potency, µM (top dose mostly 50.6 µM), hits mostly inhibitors. 410 compounds, 6% hits. AID 1964102
NS23 peptide cs – selectivity test for CHIKV nsP2 protease inhibitors: endogenous NS2/3 peptide; Potency, µM (titrated, usually from 51 µM), most hits filed as inhibitors; AID 1964103; Purified CHIKV nsP2 protease, endogenous NS2/3 peptide cleavage; 410 compounds, 34% hits; shares compounds with nsP2pro primary; note: nearly all actives have a fitted effect of over 55% in size
Papain cs – inhibits papain in a CHIKV nsP2 protease selectivity counterscreen; purified papain protease activity, enzymatic inhibition; 410 compounds, 5% hits; Potency, µM (doses to about 51 µM), usual class: inhibitors; shares compounds with nsP2pro primary
Target sequence (P00784 whole entry, looked up): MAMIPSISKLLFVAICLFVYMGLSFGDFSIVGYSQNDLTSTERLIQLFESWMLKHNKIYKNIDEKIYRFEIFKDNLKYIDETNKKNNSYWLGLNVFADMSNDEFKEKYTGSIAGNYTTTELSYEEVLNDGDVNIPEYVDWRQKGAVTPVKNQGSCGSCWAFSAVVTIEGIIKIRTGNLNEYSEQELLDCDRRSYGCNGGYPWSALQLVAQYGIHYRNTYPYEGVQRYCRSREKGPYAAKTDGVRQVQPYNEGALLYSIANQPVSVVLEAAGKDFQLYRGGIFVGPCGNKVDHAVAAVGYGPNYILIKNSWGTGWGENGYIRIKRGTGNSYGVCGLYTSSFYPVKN
nsP2pro conf qHTS – CHIKV nsP2 protease inhibition, confirmatory qHTS; shares compounds with nsP2pro primary; CHIKV nsP2 protease enzymatic activity, qHTS; Potency, µM (titrated, usually from 25.5 µM), usual class: inhibitors; 410 compounds, 43% hits; note: nearly all actives have a fitted effect of over 75% in size
HCV NS3 4A cs – inhibits HCV NS3/4A protease in an nsP2pro selectivity counterscreen | AID 1964106 | Potency, µM (doses to about 50.9 µM), actives largely listed as inhibitors | HCV NS3/4A protease biochemical counterscreen | 410 compounds, 20% hits | shares compounds with nsP2pro primary; note: nearly all actives have a fitted effect of over 55% in size
A number is an active result; n = inactive; u = inconclusive. Calls come from the whole dose curve.

SMILES	nsP2pro primary	others
CN1CCN(c2cc(-c3nc(Nc4ccc(F)c(F)c4)c4ccccc4n3)ccn2)CC1	n
COc1ccc(N2CCN(C(c3ccccc3)c3nnc(-c4ccccc4Cl)o3)CC2)cc1 (configuration not stated)	u	nsP2 cell sec=u
O=C(c1ccc(OC2CCN(C(=O)C3CCCC3)CC2)nc1)N1CCOCC1	n
Cc1noc(-c2sc3c(c2-c2nc4ccccc4s2)CCNC3)n1	n
COc1ccccc1OC1(C(=O)O)CCN(Cc2ccc(-c3ccn[nH]3)o2)CC1	1µM	nsP2 cell sec=u;NSP2 full ctr=u;Furin counterscr=n;NS23 peptide cs=n;Papain cs=n;nsP2pro conf qHTS=n;HCV NS3 4A cs=n
Clc1ccccc1CSc1nc2ncc(Br)cc2[nH]1	n
CC(C)C[C@H]1C(=O)N2CCC[C@H]2[C@]2(O)O[C@](NC(=O)[C@@H]3C[C@@H]4c5cccc6[nH]cc(c56)C[C@H]4N(C)C3)(C(C)C)C(=O)N12	n
OC(CN1CCN(c2cccc(Cl)c2)CC1)C(c1ccccc1)c1ccccc1 (configuration not stated)	n
C[C@@H](NS(=O)(=O)c1ccc(Cl)cc1)c1onc(-c2ccc(F)cc2)c1C(=O)O	n
Cc1cc(C)nc(NC(=S)N2CCN(c3ccc(C(=O)O)cc3)CC2)c1	n
Cc1cccc(-n2cnc3cc(C(=O)N4CCN(C)CC4)ccc32)c1	n
CCS(=O)(=O)c1ncc(Cl)c(C(=O)N(Cc2ccccc2)Cc2ccco2)n1	10.7µM	nsP2 cell sec=3.26µM;NSP2 full ctr=16.3µM;Furin counterscr=n;NS23 peptide cs=5.17µM;Papain cs=n;nsP2pro conf qHTS=4.49µM;HCV NS3 4A cs=n
O=C1Nc2ccccc2/C1=C/c1cc(Cl)c(O)c(Cl)c1	n
CCN(Cc1sccc1C)c1ncnc2ccc(-c3ccc4c(c3)OCO4)cc12	n
C[N+]1([O-])[C@H]2CC(OC(=O)C(CO)c3ccccc3)C[C@H]1[C@H]1O[C@H]12 (some centres not stated)	n
Cc1cc(C)nc(NC(=S)N2CCN(c3ncc(Cl)cc3Cl)CC2)c1	n
NC(N)=NCCC[C@@H](N)C(=O)N[C@@H](CCCN=C(N)N)C(=O)N1CCC[C@H]1C(=O)N1C[C@H](O)C[C@H]1C(=O)NCC(=O)N[C@@H](Cc1cccs1)C(=O)N[C@@H](CO)C(=O)N1Cc2ccccc2C[C@@H]1C(=O)N1[C@H](C(=O)N[C@@H](CCCN=C(N)N)C(=O)O)C[C@@H]2CCCC[C@@H]21	n
Cc1ccc(CNS(=O)(=O)c2ccc3[nH]c4c(c3c2)CCCC4)cc1	n
Nc1nc(Nc2ccc3c(c2)CC[C@@H](N2CCCC2)CC3)nn1-c1cc2c(nn1)-c1ccccc1CCC2	n
Cc1cc(C)nc(NC(=S)N2CCN(c3cnc4nccn4c3)CC2)c1	n
Cc1cc(C)nc(NC(=S)N2CCN(c3ccc(S(C)(=O)=O)cc3F)CC2)c1	n
Cc1ccc(CNC(=O)c2cc3sccc3n2Cc2ccc(F)cc2)cc1	n
CC1(C)CN2C(CSC(=NC3CCCCC3)NC3CCCCC3)=CSC2=N1	n
C/C=C/c1ccc(O)c(OC)c1	u	nsP2 cell sec=n;NSP2 full ctr=18.3µM;Furin counterscr=n;NS23 peptide cs=u;Papain cs=n;nsP2pro conf qHTS=5.04µM;HCV NS3 4A cs=u
O=C1C=CC2OC(c3ccccc3)C(O)C2O1 (configuration not stated)	u	nsP2 cell sec=u;NSP2 full ctr=u;Furin counterscr=n;NS23 peptide cs=u;Papain cs=n;nsP2pro conf qHTS=u;HCV NS3 4A cs=u
SMILES	nsP2pro primary	others
C#CCOc1ccc(C(C)=O)cc1-c1nnc2n1N=C(c1ccc(OC)c(OC)c1)CS2	n
CCOc1ccccc1CN1CCC(C)(c2noc(C3CCOCC3)n2)CC1	n
COC(=O)c1c(NC(=O)CCCOc2ccc(C(C)(C)C)cc2)sc2c1CCC(C)C2 (configuration not stated)	n
Cn1cc(C(=O)N2CCc3[nH]cnc3C2C2CCN(C(=O)C3CCOCC3)CC2)cn1 (configuration not stated)	u	nsP2 cell sec=n;NSP2 full ctr=6.5µM;Furin counterscr=n;NS23 peptide cs=u;Papain cs=n;nsP2pro conf qHTS=u;HCV NS3 4A cs=9.2µM
CC=CC1=C(C(=O)O)N2C(=O)[C@@H](NC(=O)[C@H](N)c3ccc(O)cc3)[C@H]2SC1	n
Cc1nc2ccc(Nc3nc(-c4ccncc4)nc4ccccc34)cc2s1	n
Cc1cc(NC(=O)c2ccco2)cc(-c2nc3ccccc3o2)c1O	n
Cc1cccc(-c2noc([C@@H]3Cc4nc[nH]c4CN3C(=O)NC3CCCCC3)n2)c1	0.63µM	nsP2 cell sec=n;NSP2 full ctr=5.3µM;Furin counterscr=n;NS23 peptide cs=7.5µM;Papain cs=n;nsP2pro conf qHTS=2.1µM;HCV NS3 4A cs=n
O=C(Nc1cccc(NC(=O)c2ccc(Br)o2)c1)c1ccccc1	n
CN(C)CCCNC(=O)c1ccc(-c2cnc3c(O)ccc(C(=O)O)c3c2)cc1	n
CC(C)(C)C(=O)N1CCCC1C(=O)N1CCC2(CC1)CC(=O)Nc1ccccc1O2 (configuration not stated)	n
CC(=O)O[C@@H]1C[C@H](O)[C@@]23CO[C@H](O)[C@]1(C)C2C[C@@H](O)[C@]1(C)C3C(=O)[C@H](OC(C)=O)[C@@]2(C)[C@H](c3ccoc3)C[C@H]3O[C@]321 (some centres not stated)	n
CC1CCc2c(cc(Br)c(F)c2Br)N1C=O (configuration not stated)	u	nsP2 cell sec=n;NSP2 full ctr=u;Furin counterscr=n;NS23 peptide cs=u;Papain cs=n;nsP2pro conf qHTS=u;HCV NS3 4A cs=u
O=C(O)c1ccc(-c2noc(-c3ccc(C(F)(F)F)cc3)n2)cc1	n
N#Cc1ccccc1CN1CCNc2nc(CNCc3ccccc3)n(Cc3ccccc3)c2C1=O	n
CNCCN1CCC(OCc2ccccc2)CC1	n
C=CCN1CCN(C(=O)[C@@]23CCCC[C@H]2N(CCC(C)C)C(=O)CC3)CC1	n
CCC(C)/C=C(C)/C=C/C1=CC2=CC(=O)C(C)(O)C(OC(C)=O)C2CO1 (configuration not stated)	n
Cc1c(Cl)cccc1NC(=O)c1cc2sccc2n1Cc1ccc(F)cc1	7.9µM	nsP2 cell sec=u;NSP2 full ctr=5.8µM;Furin counterscr=n;NS23 peptide cs=16µM;Papain cs=n;nsP2pro conf qHTS=8µM;HCV NS3 4A cs=8.2µM
CCOC(=O)c1c(-c2ccc(C)cc2)csc1NC(=O)c1cc(-c2ccc(OC)cc2)on1	n
CCCC(=O)O[C@H]1CN2CC[C@H](O)[C@@H]2[C@@H](O)[C@@H]1O	n
CC(C)(O)C1OC1C1=CC(=O)C2(C)OC2C1O (configuration not stated)	9.9µM	nsP2 cell sec=n;NSP2 full ctr=4.6µM;Furin counterscr=n;NS23 peptide cs=u;Papain cs=10µM;nsP2pro conf qHTS=5µM;HCV NS3 4A cs=u
Cc1ccc(S(=O)(=O)Nc2cnccc2C(=O)Nc2nc(-c3ccncc3)cs2)cc1	n
COc1ccc(-c2ccc3nc(-c4cccc(F)c4)oc3c2)c(OC)c1OC	u	nsP2 cell sec=u

Bioassay records: PubChem, National Center for Advancing Translational Sciences (NCATS)
